Bioassay records as filed in PubChem BioAssay.
A selection: hits, their analogues and other compounds. The true share with any hit is near 11%.
CBFb RUNX1 block: inhibitors of human CBF-beta and RUNX1 interaction; Potency, µM (doses to about 59.8 µM), for inactives: top-dose activity, negative = inhibition, hits mostly inhibitors; 230,000 tested, under 10 active; AlphaScreen CBFb-His/RUNX1-biotin binding, biochemical; Q01196+Q13951; also: % of control where 0% means no effect
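AlphaScreen proximity signal reports loss of binding between His-tagged CBF-beta and biotin-labelled RUNX1, each at 30 nM. Proteins are pre-associated for 20 minutes, compounds added for 15 minutes, then beads for 90 minutes, all at ambient temperature.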
HPGD block: inhibitors of human 15-hydroxyprostaglandin dehydrogenase (HPGD); P15428; purified HPGD, NADH fluorescence kinetic, PGE2 substrate; Potency, µM, for inactives: top-dose activity change, negative = inhibition, most hits filed as inhibitors; 4.3% of 150,000 active; AID 894; active = well fitted inhibition curve with a large enough effect, not every such curve was filed as active; inconclusive = small, poorly fitted or top-dose-only effect, or another doubt; inactive = no such curve, though single readings can be large or run the other way; also: potency is read from the fitted curve at half-maximal effect; % is scaled to controls: 0 for no effect and ±100 for the full control effect
Target sequence (P15428 whole entry, looked up): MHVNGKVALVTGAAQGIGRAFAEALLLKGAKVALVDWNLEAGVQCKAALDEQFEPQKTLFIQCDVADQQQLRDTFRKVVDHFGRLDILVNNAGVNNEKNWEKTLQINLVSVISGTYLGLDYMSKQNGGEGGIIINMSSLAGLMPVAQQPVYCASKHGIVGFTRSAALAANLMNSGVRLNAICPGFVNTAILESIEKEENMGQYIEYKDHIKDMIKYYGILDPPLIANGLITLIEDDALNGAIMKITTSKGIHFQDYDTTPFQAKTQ
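NADH formation kinetics: reaction with 30 uM PGE2 and 1 mM NAD+ (final), 20 nM enzyme, Tris-HCl pH 8 with Tween 20, after 15 min compound preincubation at room temperature. Fluorescence change, last versus first of five reads.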
HTT aggregate: mutant huntingtin aggregation inhibition; PC12 HttQ103-GFP aggregates, Acumen cytometry, 40 h; AID 1688; 1.1% of 220,000 active; Potency, µM (titrated, usually from 46.1 µM), for inactives: at the top dose activity change, negative = inhibition, most hits filed as inhibitors; also: potency is read from the fitted curve at half-maximal effect; % is scaled to controls: 0 for no effect and ±100 for the full control effect; nearly all actives have a fitted effect of over 60% in size
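Ecdysone-promoter PC12 model expressing HTT exon 1 Q103 fused to GFP, induced by tebufenozide at 100 nM final. Compounds titrated; aggregates sized 1–25 µm scored on a 488 nm laser cytometer.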
ALDH1A1 inh: blocks purified human ALDH1A1 activity | P00352 | Purified ALDH1A1, NADH fluorescence, propionaldehyde substrate | Potency, µM (top dose mostly 75.3 µM), for the others: at the highest dose activity, negative = inhibition, actives largely listed as inhibitors | 7.3% of 220,000 active | AID 1030; active = well fitted inhibition curve with a large enough effect, not every such curve was filed as active; inconclusive = small, poorly fitted or top-dose-only effect, or another doubt; inactive = no such curve, though single readings can be large or run the other way;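 also: potency is read from the fitted curve at half-maximal effect; plate controls were no enzyme wells and a reference inhibitor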
Target sequence (P00352 whole entry, looked up): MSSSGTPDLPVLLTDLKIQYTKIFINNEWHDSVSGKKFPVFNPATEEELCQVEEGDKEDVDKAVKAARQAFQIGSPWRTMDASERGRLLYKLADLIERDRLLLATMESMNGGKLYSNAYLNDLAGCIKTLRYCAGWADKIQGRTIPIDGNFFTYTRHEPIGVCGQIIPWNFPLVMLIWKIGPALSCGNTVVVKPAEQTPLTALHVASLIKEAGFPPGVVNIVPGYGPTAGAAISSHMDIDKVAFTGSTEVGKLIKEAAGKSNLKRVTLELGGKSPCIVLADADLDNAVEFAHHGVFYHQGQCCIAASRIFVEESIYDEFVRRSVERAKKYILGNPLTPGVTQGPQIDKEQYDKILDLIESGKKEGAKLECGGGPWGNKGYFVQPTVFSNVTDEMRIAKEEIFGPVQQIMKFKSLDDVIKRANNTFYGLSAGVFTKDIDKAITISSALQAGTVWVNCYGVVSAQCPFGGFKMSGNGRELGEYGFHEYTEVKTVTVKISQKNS
PNC assembly inh: perinucleolar compartment assembly inhibition; PC3M PTB-GFP, PNC prevalence imaging, 16 h; hits give low values; activity change (PNC), negative = inhibition, % at 10 µM; 3.1% of 140,000 active; AID 2417;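 active = readout at or below -70, meaning at least 70% loss of cells showing the perinucleolar compartment, a nuclear body marking cancer cells; inconclusive = readout between -30 and a set limit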;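 also: plate controls were DMSO wells for no effect and camptothecin positive control wells for full effect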
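Read-out is percentage of cells bearing a perinucleolar compartment, from automated 20x imaging of fixed, Hoechst-stained PC3M PTB-GFP cells. Cells were seeded 4 h, then exposed 16 h to compound (23 nl of library stock) in duplicate plates.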
HTT ATP protect: protects HTT-Q103 PC12 cells, measured by ATP | PC12 HTT-Q103 induced, cytoprotection, ATP luminescence, 40 h | 0.14% of 230,000 active | AID 1471 | Potency, µM (series often up to 56.4 µM), for inactives: cytoprotection (ATP increase), actives largely listed as activators; also: potency is read from the fitted curve at half-maximal effect; % of control where 0% means no effect; nearly all actives have a fitted effect of over 45% in size
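PC12 cells stably carrying ecdysone-inducible Htt exon 1 (Q103)–GFP were induced with 100 nM tebufenozide (final) alongside library compounds in a dose series. Cytoprotection was scored as retained ATP by ATPlite luminescence.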
The depositor's hits bear a star; ? = inconclusive; · = no result given; [ ] = another dose, or the depositor's remark. Unless noted, calls follow the shape of the dose curve; as a rule, active = well fitted curve in the direction sought with a large enough effect; inconclusive = small, poorly fitted or top-dose-only effect, or another doubt; inactive = no such curve, though single readings can be large; an effect the other way counts as inactive or inconclusive.

SMILES	CBFb RUNX1 block	HPGD block	HTT aggregate	ALDH1A1 inh	PNC assembly inh	HTT ATP protect
Cc1c(O)cccc1C(=O)N[C@@H](CSc1ccccc1)[C@H](O)CN1C[C@H]2CCCC[C@H]2C[C@H]1C(=O)NC(C)(C)C	5.2%	-13.9%	-23.6%	1.1%	·	-179.5%
CCCC1OC2CC3C4CCC5=CC(=O)C=CC5(C)C4C(O)CC3(C)[C@]2(C(=O)CO)O1 (some centres not stated)	19.0%	-8.3%	·	-3.1%	·	-80.4%
C=CCc1c(C)nc(SCc2nc3ccccc3c(=O)[nH]2)[nH]c1=O	4.8%	2.82µM*	?	14.1µM*	-22.7	-5.3%
Cc1ccc(-c2cc(NC(=O)CSc3n[nH]c(N)n3)n(-c3ccccc3)n2)cc1	0.6%	-11.2%	-3.8%[9.22 µM]	-4.8%	6.6	-70.0%
CCCN1CC(CSC)C[C@H]2c3cccc4[nH]cc(c34)C[C@H]21 (some centres not stated)	-0.4%	-7.7%	·	-2.4%	·	-54.8%
COc1ccccc1OCCSc1nnnn1-c1ccc(C)cc1	16.7%	-13.6%	-12.4%	-14.6%	?	-11.2%
COc1ccccc1N1C(=O)C2C(c3ccc(F)cc3)NN(C(=O)c3ccc(C)cc3)C2C1=O (configuration not stated)	2.9%	·	-4.2%	5.7%	·	-43.7%
CC(=O)OCC1CCCC2=C(C)C(=O)CCC21COC(C)=O (configuration not stated)	1.2%	1.9%	4.1%	4.8%	-109.0*	·
O=C(Nc1ccc(N2C(=O)C3C4C=CC(C4)C3C2=O)cc1)Nc1cccnc1 (configuration not stated)	19.4%	17.8µM*	2.2%	?	-24.6	14.1%[10 µM]
CN(Cc1cccs1)c1ncnc2sccc12	4.5%	?	3.16µM*	-6.0%	15.1	1.2%[10 µM]
CC1CCN(c2ccc(C=O)o2)CC1	-5.6%	·	-10.3%[9.22 µM]	14.1µM*	·	15.6%[10 µM]
O=C(CSc1c2c(nc3ccccc13)CCC2)N1CCCC1	-7.1%	·	?	?	·	10µM*
CCCOc1nc(N)c(C#N)c(-c2ccccc2F)c1C#N	7.1%	-17.1%	15.2%	1µM*	28.3	-5.6%[10 µM]
O=[N+]([O-])c1ccc(N2CCN(C(=S)NC3CCCCC3)CC2)cc1	-20.5%	-21.2%	?	5.01µM*	-9.7	-49.0%
NC(C(=O)O)c1ccc(P(=O)(O)O)cc1 (configuration not stated)	0.2%	·	·	5.5%	·	4.7%
COc1ccc2c(c1)O[C@@H](c1ccc3c(c1)OCO3)[C@H](OC(=O)Nc1ccc(OC(F)F)cc1)C2=O	-10.1%	-3.0%	·	-1.7%	·	-30.2%
c1ccc2c(c1)[nH]c1nc(SCCN3CCOCC3)nnc12	-0.9%	31.6µM*	-32.4%	?	-26.4	9.2%[1.9 µM]
Cc1cc(-c2nn(-c3ccccc3F)cc2CNCCc2cnc[nH]2)c(C)s1	-10.9%	·	17.1%[9.22 µM]	14.1µM*	·	0.3%[10 µM]
CCOC(=O)c1ccc(NC(=O)c2nc[nH]c2C(=O)N2CCN(c3ccccc3)CC2)cc1	-2.7%	·	16.8%[9.22 µM]	·	·	-16.5%[10 µM]
O=[N+]([O-])c1cc2c(cc1/C=N/n1c(-c3ccccn3)n[nH]c1=S)OCO2	·	?	15.0%	28.2µM*	?	9.5%[10 µM]
O=C(c1cc2cc(Br)ccc2o1)N1CCCCC1	11.6%	·	-5.1%[9.22 µM]	22.4µM*	·	-43.5%
O=C(COc1ccc(F)cc1)NNC(=O)c1cc2ccccc2oc1=O	6.1%	-15.7%	4.2%	-4.7%	-87.6*	·
COC(=O)/C=C\CCc1coc(/C=C\CNC(=O)OC)n1	?	·	·	3.2%[13.5 µM]	·	-92.7%[10 µM]
CC1CCc2nc(/C(C#N)=C/c3ccncc3)sc2C1 (configuration not stated)	3.0%	·	-23.4%	?	·	-26.8%
COc1ccc(NC(=O)CC2Sc3ncnn3C2=O)cc1 (configuration not stated)	-5.9%	7.94µM*	9.5%	0.398µM*	24.3	-13.9%[10 µM]
SMILES	CBFb RUNX1 block	HPGD block	HTT aggregate	ALDH1A1 inh	PNC assembly inh	HTT ATP protect
N#C/C(=C\c1ccc(-c2ccc([N+](=O)[O-])cc2)o1)C(=O)Nc1nc(-c2cccs2)cs1	-3.1%	·	10.3%[9.22 µM]	·	·	-4.1%[10 µM]
c1ccc2c(c1)nnn2Cc1nnc2sc(-c3ccncc3)nn12	-0.1%	17.8µM*	-10.2%	?	-14.4	23.1%[0.074 µM]
O=C(NC(NC(=S)Nc1ccccc1)C(Cl)(Cl)Cl)c1cccc(Cl)c1 (configuration not stated)	-0.2%	-7.9%	11.2µM*	?	8.3	-70.5%
Cc1cccc(N2CCN(C(=S)c3ccc(-c4ccccc4[N+](=O)[O-])o3)CC2)c1	·	-22.2%	-2.4%	?	12.3	·
Cc1ccc(/C=C2\CCCC3=C2NC(=S)NC3c2ccc(C)cc2)cc1 (configuration not stated)	1.4%	31.6µM*	?	?	-22.2	3.7%[10 µM]
COc1cc(C(=S)N(C)C)ccc1O	2.0%	17.8µM*	7.7%	10µM*	9.2	2.2%[0.074 µM]
O[C@@H](c1cc([C@@]23C[C@H]4CC[C@@H]2C[C@H](C4)C3)nc2c(Cl)cc(Cl)cc12)C1CCCCN1 (some centres not stated)	·	-4.6%	·	2.4%[13.5 µM]	·	·
O=C(Cc1ccccc1)N1CCC(c2ccccc2)C1 (configuration not stated)	-10.2%	·	-1.8%[9.22 µM]	25.1µM*	·	8.5%[10 µM]
O=c1c(O)cccc2cc(O)c(O)c(O)c12	·	5.01µM*	9.3%[9.22 µM]	8.91µM*	·	16.2%[10 µM]
CO/C=C\C=C/c1nnn(-c2ccc(Cl)cc2)n1	-1.5%	-14.9%	10.3%	25.1µM*	-94.4*	·
CCOc1ccc(NC(C)=O)cc1N	20.3%[21.7 µM]	-9.1%	·	13.5%	·	-13.4%
CC1Cc2ccccc2N1C(=O)CSc1nnc(CNc2ccccc2)o1 (configuration not stated)	5.3%	-3.6%	15.9%	25.1µM*	?	-10.1%[10 µM]
O=S(=O)(Cc1ccccc1)N1CCCCCC1	12.9%	-0.3%	13.9%	-9.8%	6.8	13.0%[10 µM]
O=C(NNc1ccc(Cl)cc1)C1CCC1	8.0%	·	15.4%[9.22 µM]	-2.0%	·	9.1%[10 µM]
O=C(c1ccccc1)c1cc(Cl)ccc1N1C(=O)C=CC1=O	-10.4%	·	?	10µM*	·	-27.9%[10 µM]
CC(C)CCNC(=O)CN(CC1CCCO1)C(=O)CCC(=O)Nc1ccccn1 (configuration not stated)	1.2%	-12.0%	-10.9%	6.5%	25.0	-12.1%
N#Cc1ccc(CN2CC3(CCN(C(=O)c4cccc(F)c4)CC3)C2)cc1	·	-6.0%	·	?	·	-33.3%
C/C(N)=C(/C#N)C(=O)COC(=O)CCCNC(=O)c1ccc(Cl)cc1	-2.9%	·	3.2%	3.0%	·	18.4%
CCOC(=O)c1c(/N=C/N(C)C)sc(/C=N/Nc2ccccc2)c1-c1ccccc1	1.4%	-6.4%	-12.7%	25.1µM*	?	·
CSCC[C@H](NC(=O)[C@H](CC(C)C)NC(=O)[C@H](CO)NC(=O)[C@H](CCC(=O)O)NC(=O)[C@H](CC(C)C)NC(=O)[C@H](Cc1ccc(O)cc1)NC(=O)[C@H](CCCCN)NC(=O)[C@H](CCCCN)NC(=O)[C@H](C)NC(=O)[C@H](CO)NC(=O)[C@H](CC(C)C)NC(=O)[C@H](CCC(N)=O)NC(=O)CNC(=O)[C@H](CC(C)C)NC(=O)[C@H](CC(C)C)NC(=O)[C@H](CCCCN)NC(=O)[C@H](CO)NC(=O)[C@H](Cc1ccccc1)NC(=O)[C@H](CC(=O)O)NC(=O)[C@H](CO)NC(=O)[C@@H](NC(=O)[C@H](Cc1ccccc1)NC(=O)[C@@H](NC(=O)CNC(=O)[C@H](CC(=O)O)NC(=O)[C@H](C)NC(=O)[C@@H](N)Cc1cnc[nH]1)C(C)C)[C@@H](C)O)C(N)=O	10.2%	·	·	·	·	·
COc1ccccc1-c1ccc(Nc2ccc(C(=O)N3CCOCC3)cc2)nn1	-4.3%	7.94µM*	?	?	163.9	23.4%[10 µM]
Cc1ccc(NC(=O)CN(C)C(=O)C2COc3ccccc3O2)cc1 (configuration not stated)	4.1%	·	-8.4%	4.5%	·	-11.9%
